Compound activity as filed in PubChem.
AID inhibitor: activation induced cytidine deaminase inhibition; AID deamination FRET fluorescence, UDG-coupled, 4 h; Potency, µM (top dose mostly 115 µM), hits mostly inhibitors; 91,000 tested, 0.32% active; further: nearly all actives have a fitted effect of over 25% in size
Target sequence (Q9GZX7 whole entry, looked up): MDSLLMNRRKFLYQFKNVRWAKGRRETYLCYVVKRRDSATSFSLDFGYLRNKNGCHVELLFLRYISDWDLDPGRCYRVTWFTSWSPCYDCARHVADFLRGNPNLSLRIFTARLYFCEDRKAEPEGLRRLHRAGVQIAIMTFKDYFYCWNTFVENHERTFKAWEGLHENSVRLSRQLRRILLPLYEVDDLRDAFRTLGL
UDG counter: UDG inhibition counter-screen; FRET deamination/UDG coupled assay, UDG read, 4 h; Potency, µM (top dose mostly 115 µM), for inactives: at the highest dose activity change, negative = inhibition, most hits filed as inhibitors; 91,000 tested, 0.14% active; AID 1347430; further: nearly all actives have a fitted effect of over 65% in size
* = called active by the depositor; i = inactive; u = inconclusive. Compounds with a hit are over-represented: about 0.4% of the library has one in this group of screens. The call rests on the fitted dose curve; in most records, active means well fitted curve in the direction sought with a large enough effect; inconclusive means small, poorly fitted or top-dose-only effect, or another doubt; inactive means no such curve, though single readings can be large; an effect the other way counts as inactive or inconclusive. On the % scale 0 is the no-effect control and ±100 the full control effect; potency means the concentration at half of the fitted maximal effect.

SMILES | AID inhibitor | UDG counter
O=c1c2ccccc2nc(/C=C/c2cccc3ccccc23)n1-c1ccccc1Cl | u | 89µM*
CN(C)C(CSS(=O)(=O)c1ccccc1)CSS(=O)(=O)c1ccccc1 | u | -18%
Cc1cccc(/C=C/c2nc3ccccc3c(=O)n2-c2cccc(O)c2)c1 | i | 1%
COc1ccc(CCNCc2cccc(F)c2)cc1 | i | -3%
O=c1oc2ccccc2c(O)c1C(c1ccccc1)c1c(O)c2ccccc2oc1=O | 45µM* | 13%
Cc1c(C(c2ccc(O)cc2)c2c(O)c3ccccc3oc2=O)c(=O)n(-c2ccccc2)n1C (stereo unspecified) | i | 4%
CN(N=O)c1ccc(O)c(O)c1 | 25µM* | -7%
COc1ccc2[nH]c(C)c(CCNCCC3=C(C)CCCC3(C)C)c2c1 | i | -3%
COc1ccc(OC)c(C(c2c(O)c3ccccc3oc2=O)c2c(C)n(C)n(-c3ccccc3)c2=O)c1 (stereo unspecified) | i | -3%
Cc1ccc(CN(CCc2ccccc2)Cc2ccccc2)o1 | i | 7%
CCCCc1ccc2[nH]c(C)c(CCN)c2c1 | i | 6%
Cc1cccc(-n2c(/C=C/c3ccco3)nc3ccccc3c2=O)c1 | i | u
COc1ccc(-n2c(/C=C\c3ccccc3F)nc3ccccc3c2=O)c(OC)c1 | u | 79µM*
O=[N+]([O-])/C=C\c1ccc2c(c1)OCO2 | i | 4%
CC12CNCC(C)(CNC1)C2=O | u | 50µM*
N[C@@H](CCl)C(=O)O | i | -4%
NC(Cc1cc(O)c(O)cc1O)C(=O)O (stereo unspecified) | 14µM* | -2%
CN1CC2(Cc3c1ccc1ccccc31)C(=O)NC(=O)N(CCc1ccccc1)C2=O (stereo unspecified) | i | -16%
